# Reference: PubChem BioAssay (Tox21)
# Values without a mark were called inactive. Records with an inconclusive call do not appear. A call without a number means that no potency is given here. The source made the active and inactive calls. Unless noted, calls come from the whole dose curve; as a rule, active = well fitted curve in the direction sought with a large enough effect in the repeat runs; inconclusive = weak or mixed curves; inactive = no such curve, though single readings can be large; an effect the other way counts as inactive or inconclusive.
# Key:
# [1] = qHTS assay to identify small molecule antagonists of the estrogen related receptor (ERR) signaling pathway from Tox21 library - cell viability counter screen (AID 1224834); note: nearly all actives have a fitted effect of over 30% in size; note: potency is the fitted concentration of half-maximal effect
# In short: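 After 17.5 h of compound exposure at 37 C, ERR cells are incubated with CellTiter-Fluor for 30 min and fluorescence intensity serves as the viability measure.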
# [2] = biological target: Luciferin 4-monooxygenase (Photinus pyralis) (UniProt P08659); assay: qHTS assay to identify small molecule inhibitors of firefly luciferase (AID 1224835); note: nearly all actives have a fitted effect of over 25% in size; note: potency is the fitted concentration of half-maximal effect
# In short: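 Quantitative HTS format; KM concentrations of both substrates. Purified P. pyralis FLuc activity quantified from luminescence images.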
# [3] = qHTS assay to identify small molecule agonists of the constitutive androstane receptor (CAR) signaling pathway - cell viability counter screen (AID 1224836); note: nearly all actives have a fitted effect of over 45% in size; note: potency is the fitted concentration of half-maximal effect
# In short: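 23 h treatment, 37 C, 5% CO2. Cell line: HepG2 stably expressing hCAR with a CYP2B6-2.2kb construct. Co-treatment: PK11195, 0.75 uM final. Read-out: CellTiter-Fluor fluorescence intensity.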
# [4] = qHTS assay to identify small molecule antagonists of the constitutive androstane receptor (CAR) signaling pathway - cell viability counter screen (AID 1224837); note: nearly all actives have a fitted effect of over 45% in size; note: potency is the fitted concentration of half-maximal effect
# In short: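 Counter screen run in HepG2-CYP2B6-hCAR cells: 4 hr settle, compound titration (15 concentrations) with 50 nM CITCO, 23 hr at 37 C/5% CO2, CellTiter-Fluor fluorescence.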
# [5] = biological target: Nuclear receptor subfamily 1 group I member 3 (Homo sapiens) (UniProt Q14994); assay: qHTS assay to identify small molecule agonists of the constitutive androstane receptor (CAR) signaling pathway (AID 1224839); note: nearly all actives have a fitted effect of over 15% in size; note: potency is the fitted concentration of half-maximal effect;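 for activation: HepG2 cells stably carrying human CAR and a CYP2B6 luciferase reporter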
# In short: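 Compounds tested at 15 concentrations on HepG2 cells stably harbouring hCAR and CYP2B6-2.2kb reporter constructs, co-treated with PK11195 (0.75 uM final), 24 h at 37 C; luminescent reporter signal quantified.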
# [6] = qHTS assay to identify small molecule agonists of the estrogen related receptor signaling pathway with the pleiotropic PPARgamma coactivator (PGC) from Tox21 10K library (AID 1224842); note: nearly all actives have a fitted effect of over 15% in size
# In short: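 PGC/ERR reporter cells (NTP line) were seeded 2,000 per well, rested 6 h at 37 C/5% CO2, then pin-dosed with compounds in DMSO for 18 h at 37 C; luciferase read by One-Glo luminescence after 30 min at room temperature.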
# [7] = biological target: Thyrotropin receptor (Homo sapiens) (UniProt P16473); assay: qHTS assay to identify small molecule agonists of the thyroid stimulating hormone receptor (TSHR) signaling pathway (AID 1224843; calls by dose curve; note: nearly all actives have a fitted effect of over 45% in size)
# In short: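 Cell line HEK293 with TSHR; density 800/well. Exposure 30 min RT. Readout HTRF cAMP (cAMP-d2/anti-cAMP-cryptate), 1 h RT before reading.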
# [8] = qHTS assay to identify small molecule agonists of the hypoxia (HIF-1) signaling pathway - cell viability counter screen (AID 1224844; calls by dose curve; note: nearly all actives have a fitted effect of over 50% in size; note: potency is the fitted concentration of half-maximal effect)
# In short: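 Cells (HRE-bla ME-180, 2,000 per well) sat 5 hrs at 37C, got compound for 17 hrs, were read for CCF4-AM FRET, and were finally lysed with CellTiter-Glo for a 30 min room-temperature luminescence read.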
# [9] = qHTS assay to identify small molecule agonists of H2AX (AID 1224845; active = well fitted activation curve with a large enough effect in the signal ratio in the repeat runs, not every such curve was filed as active; the % refers to the signal ratio)
# In short: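 Wild-type CHO-K1 cells plated overnight, then exposed 3 hr at 37C to compounds at 15 concentrations (0.76% DMSO). Lysed, then HTRF anti-pH2AX(S139)-cryptate/anti-H2AX-d2 detection after 24 hr at room temperature; emissions 665 and 620 nm.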
# [10] = qHTS assay to identify small molecule agonists of the hypoxia (HIF-1) signaling pathway (AID 1224846; active = well fitted activation curve with a large enough effect in the signal ratio in the repeat runs, not every such curve was filed as active; the % refers to the signal ratio)
# In short: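 A low-serum medium (0.5% dialyzed FBS) holding 2,000 HRE-bla ME-180 cells per well is preincubated for 5 hrs, dosed with compounds by pintool, and kept a further 17 hrs at 37C, 5% CO2 before CCF4-AM FRET detection of beta-lactamase.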
# [11] = qHTS assay to identify small molecule agonists of H2AX - cell viability counter screen (AID 1224847; calls by dose curve; note: nearly all actives have a fitted effect of over 30% in size; note: potency is the fitted concentration of half-maximal effect; for activity change, negative = cytotoxicity: top concentration of the series differs between compounds)
# In short: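 Compounds tested at 15 concentrations were incubated 3 hr at 37C with wild-type CHO-K1 cells; cellular ATP-based luminescence (CellTiter-Glo) indicated viability.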
# [12] = qHTS assay to identify small molecule agonists of the estrogen related receptor (ERR) signaling pathway from Tox21 library (AID 1224849; calls by dose curve; note: nearly all actives have a fitted effect of over 15% in size); details: ERR reporter cell line, ONE-Glo luciferase, 18 h; at 92.4 µM (top of the series) unless noted
# In short: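 Screening used an NTP-provided ERR luciferase cell line. Compounds in DMSO were added 6 h after seeding and left 18 h at 37 C before a 30 min ONE-Glo step and luminescence reading.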
# [13] = qHTS RealTime-Glo MT Cell Viability Assay in HepG2 cells - 24 hour (AID 1224867); note: nearly all actives have a fitted effect of over 50% in size
# In short: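 Luminescence read-out: viable HepG2 cells reduce a prosubstrate to a NanoLuc substrate, giving a signal proportional to live cell number. Reads taken at 0, 8, 16, 24, 32 and 40 h of compound exposure at 37 C.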
# [14] = qHTS RealTime-Glo MT Cell Viability Assay in HEK293 cells - 32 hour (AID 1224868); note: nearly all actives have a fitted effect of over 50% in size; note: potency is the fitted concentration of half-maximal effect; for activity change, negative = cytotoxic: top concentration of the series differs between compounds
# In short: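 Nonlytic real-time viability readout: viable cells convert prosubstrate to NanoLuc substrate, giving luminescence proportional to live cell number. HEK293, 600 cells/well, compound added after 5 h, continuous culture at 37 C.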
# [15] = A CellTox Green Cytotoxicity Assay to monitor cytotoxicity in HEK293 cells - 0 hour (AID 1224869); note: nearly all actives have a fitted effect of over 50% in size
# In short: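 Fluorescence intensity, read at 0, 8, 16, 24, 32 and 40 h of compound treatment, reflected dye binding to DNA of dead HEK293 cells; compounds (23 nL, DMSO) were added 5 h after plating cells with reagent.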
# [16] = qHTS RealTime-Glo MT Cell Viability Assay in HepG2 cells - 40 hour (AID 1224870); note: nearly all actives have a fitted effect of over 50% in size
# In short: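 HepG2 cells mixed with RealTime-Glo MT reagents (NanoLuc plus cell-permeant prosubstrate) were seeded at 600 cells/well, incubated 5 h at 37 C/5% CO2, then pinned with compounds in DMSO; nonlytic luminescence tracked viability during 40 h treatment.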
# [17] = qHTS assay to identify small molecule antagonists of the estrogen related receptor (ERR) signaling pathway from Tox21 library (AID 1224848); note: nearly all actives have a fitted effect of over 50% in size; note: potency is the fitted concentration of half-maximal effect
# In short: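 Screening used an ERR reporter line supplied by NTP, exposed for 18 h at 37 C to library compounds delivered in DMSO. Signal was luciferase luminescence developed with ONE-Glo at room temperature for 30 min.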
# [18] = qHTS assay to identify small molecule antagonists of the estrogen related receptor signaling pathway with the pleiotropic PPARgamma coactivator (PGC) from Tox21 10K library - cell viability counter screen (AID 1224840; active = well fitted cell-killing curve with a large enough effect in the repeat runs, not every such curve was filed as active; note: nearly all actives have a fitted effect of over 40% in size; note: potency is the fitted concentration of half-maximal effect)
# In short: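 Following seeding of 2,000 PGC/ERR cells/well and 6 hours' incubation, test compounds were delivered in DMSO. The plates then sat 17.5 hours at 37 C before a fluorogenic live-cell protease reagent (CellTiter-Fluor) was read after 30 min.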
# [19] = qHTS assay to identify small molecule antagonists of the estrogen related receptor signaling pathway with the pleiotropic PPARgamma coactivator (PGC) from Tox21 10K library (AID 1224841; call rule not given here; note: potency is the fitted concentration of half-maximal effect)
# In short: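 qHTS antagonist format: PGC/ERR cells, 2k/well, compound in DMSO by pin transfer after 6 h attachment, 18 h treatment at 37 C, One-Glo luminescence read at 30 min.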
# Sequence of Luciferin 4-monooxygenase (Photinus pyralis) (P08659 whole entry, looked up): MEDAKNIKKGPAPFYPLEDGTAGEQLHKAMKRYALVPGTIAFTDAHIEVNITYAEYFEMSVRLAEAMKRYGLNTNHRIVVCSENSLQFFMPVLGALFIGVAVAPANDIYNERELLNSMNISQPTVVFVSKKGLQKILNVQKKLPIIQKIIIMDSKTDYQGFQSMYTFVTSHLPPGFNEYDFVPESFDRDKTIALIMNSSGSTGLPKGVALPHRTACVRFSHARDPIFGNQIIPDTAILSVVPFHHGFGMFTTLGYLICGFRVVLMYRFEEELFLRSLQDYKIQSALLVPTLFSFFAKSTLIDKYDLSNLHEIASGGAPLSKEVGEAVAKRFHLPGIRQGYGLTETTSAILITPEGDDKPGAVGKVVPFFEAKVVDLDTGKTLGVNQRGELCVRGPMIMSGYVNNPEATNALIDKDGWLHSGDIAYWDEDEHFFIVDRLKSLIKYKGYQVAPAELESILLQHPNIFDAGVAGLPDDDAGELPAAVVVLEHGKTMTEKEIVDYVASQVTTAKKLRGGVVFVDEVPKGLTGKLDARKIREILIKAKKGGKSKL
# Sequence of Nuclear receptor subfamily 1 group I member 3 (Homo sapiens) (Q14994 whole entry, looked up): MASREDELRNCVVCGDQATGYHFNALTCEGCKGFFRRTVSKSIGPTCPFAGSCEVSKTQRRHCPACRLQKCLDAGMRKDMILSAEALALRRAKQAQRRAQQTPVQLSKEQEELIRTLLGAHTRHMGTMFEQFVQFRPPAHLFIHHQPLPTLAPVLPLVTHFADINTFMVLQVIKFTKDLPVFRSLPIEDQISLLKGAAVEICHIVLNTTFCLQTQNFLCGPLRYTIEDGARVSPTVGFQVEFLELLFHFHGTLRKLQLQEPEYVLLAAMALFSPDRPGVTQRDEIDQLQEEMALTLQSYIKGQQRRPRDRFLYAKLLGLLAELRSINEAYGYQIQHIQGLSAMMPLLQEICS
# Sequence of Thyrotropin receptor (Homo sapiens) (P16473 whole entry, looked up): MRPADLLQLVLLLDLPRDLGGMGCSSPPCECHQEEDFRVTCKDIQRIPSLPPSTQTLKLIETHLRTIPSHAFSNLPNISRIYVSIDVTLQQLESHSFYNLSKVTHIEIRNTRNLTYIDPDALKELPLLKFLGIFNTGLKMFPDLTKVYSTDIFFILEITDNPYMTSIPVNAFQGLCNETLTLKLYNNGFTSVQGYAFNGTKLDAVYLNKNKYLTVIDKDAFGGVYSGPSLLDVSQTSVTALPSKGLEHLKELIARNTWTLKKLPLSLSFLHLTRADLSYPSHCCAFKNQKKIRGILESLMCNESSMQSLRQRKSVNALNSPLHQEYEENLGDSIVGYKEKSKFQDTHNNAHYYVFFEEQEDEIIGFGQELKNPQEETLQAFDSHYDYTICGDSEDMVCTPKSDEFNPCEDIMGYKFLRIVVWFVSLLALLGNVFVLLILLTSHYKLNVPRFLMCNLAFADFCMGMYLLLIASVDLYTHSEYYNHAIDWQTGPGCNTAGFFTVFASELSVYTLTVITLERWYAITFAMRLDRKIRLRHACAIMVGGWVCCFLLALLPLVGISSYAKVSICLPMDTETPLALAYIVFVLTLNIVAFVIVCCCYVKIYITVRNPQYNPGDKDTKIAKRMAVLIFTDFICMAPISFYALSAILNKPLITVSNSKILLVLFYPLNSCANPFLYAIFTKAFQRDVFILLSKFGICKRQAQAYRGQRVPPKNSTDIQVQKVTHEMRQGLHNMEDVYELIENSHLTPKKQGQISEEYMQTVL
smiles,measurement,setting,value
CO/N=C1\CN(c2nc3c(cc2F)c(=O)c(C(=O)O)cn3C2CC2)CC1CN (centres undefined),Potency,[1],inactive
same,Potency,[2],inactive
same,Potency,[3],inactive
same,Potency,[4],inactive
same,Potency,[5],inactive
same,Potency,[6],inactive
same,Potency,[7],inactive
same,Potency,[8],inactive
same,Potency,[9],inactive
same,outcome,[10],inactive
same,Potency,[11],inactive
same,"activity change, positive = activation",[12],-26.9% [at 42.5 µM]
same,Potency,[13],inactive
same,Potency,[14],inactive
same,Potency,[15],inactive
same,Potency,[16],inactive
CN(C)C(=O)Nc1ccc(Oc2ccc(Cl)cc2)cc1,Potency,[1],inactive
same,Potency,[2],63.3 µM (active)
same,Potency,[3],inactive
same,Potency,[4],inactive
same,Potency,[5],30.6 µM (active)
same,Potency,[6],inactive
same,Potency,[8],inactive
same,Potency,[9],inactive
same,outcome,[10],inactive
same,Potency,[11],89.8 µM (active)
same,Potency,[17],13.7 µM (active)
same,"activity change, positive = activation",[12],-44.7%
same,Potency,[13],inactive
same,Potency,[14],38.9 µM (active)
same,Potency,[15],inactive
same,Potency,[16],inactive
Cn1c(=O)c2c(ncn2CC(=O)O)n(C)c1=O,Potency,[1],inactive
same,Potency,[2],inactive
same,Potency,[3],inactive
same,Potency,[4],inactive
same,Potency,[18],inactive
same,Potency,[7],inactive
same,Potency,[8],inactive
same,Potency,[9],inactive
same,outcome,[10],inactive
same,Potency,[11],inactive
same,Potency,[13],inactive
same,Potency,[14],inactive
same,Potency,[15],inactive
same,Potency,[16],inactive
CCn1cc(C(=O)O)c(=O)c2cc(F)c(N3CCNCC3)nc21,Potency,[1],inactive
same,Potency,[2],inactive
same,Potency,[3],inactive
same,Potency,[4],inactive
same,Potency,[18],inactive
same,Potency,[7],inactive
same,Potency,[8],inactive
same,Potency,[9],inactive
same,Potency,[11],inactive
same,Potency,[13],inactive
same,Potency,[14],inactive
same,Potency,[15],inactive
same,Potency,[16],inactive
CNC(=S)NC,Potency,[1],inactive
same,Potency,[2],inactive
same,Potency,[3],inactive
same,Potency,[4],inactive
same,Potency,[5],inactive
same,Potency,[7],inactive
same,Potency,[8],11 µM (active)
same,Potency,[9],inactive
same,Potency,[11],inactive
same,Potency,[13],inactive
same,Potency,[14],inactive
same,Potency,[15],inactive
same,Potency,[16],inactive
Cc1cc(S(=O)(=O)O)ccc1N=Nc1c(O)ccc2ccccc12,Potency,[1],30.6 µM (active)
same,Potency,[2],25.2 µM (active)
same,Potency,[3],48.6 µM (active)
same,Potency,[4],34.4 µM (active)
same,Potency,[18],34.4 µM (active)
same,Potency,[6],inactive
same,Potency,[7],inactive
same,Potency,[8],inactive
same,outcome,[10],inactive
same,Potency,[17],inactive
same,"activity change, positive = activation",[12],-1.94%
same,Potency,[13],inactive
same,Potency,[14],inactive
same,Potency,[15],inactive
same,Potency,[16],inactive
[O]=[Bi],"viability change, negative = cytotoxic",[1],0.391% [at 8.39 µM]
same,"activity change, negative = inhibition",[2],1.77% [at 10.5 µM]
same,"viability change, negative = cytotoxic",[3],0.628% [at 8.39 µM]
same,"activity change, negative = cytotoxicity",[4],-5.97% [at 8.39 µM]
same,"viability change, negative = cytotoxic",[18],-7.88% [at 8.39 µM]
same,Potency,[19],2.11 µM (active)
same,activation,[6],-4.11% [at 8.39 µM]
same,"activity change, negative = cytotoxicity",[8],28.4% [at 6.97 µM]
same,activation (H2AX phosphorylation),[9],-0.036% [at 14 µM]
same,activation,[10],0% [at 7.01 µM]
same,"activity change, negative = cytotoxicity",[11],2.81% [at 14 µM]
same,"activity change, positive = activation",[12],-10.5% [at 8.39 µM]
same,"activity change, negative = cytotoxicity",[13],3.35% [at 6.97 µM]
same,"activity change, negative = cytotoxic",[14],4.51% [at 6.97 µM]
same,cytotoxicity,[15],-1.07% [at 6.97 µM]
same,"activity change, negative = cytotoxic",[16],9.58% [at 6.97 µM]
O=[N+]([O-])c1cccc(S(=O)(=O)NCCNS(=O)(=O)c2cccc([N+](=O)[O-])c2)c1,Potency,[1],inactive
same,Potency,[2],inactive
same,Potency,[3],inactive
same,Potency,[4],inactive
same,Potency,[5],inactive
same,Potency,[19],inactive
same,Potency,[6],inactive
same,Potency,[8],inactive
same,Potency,[9],inactive
same,outcome,[10],inactive
same,Potency,[11],inactive
same,Potency,[17],inactive
same,"activity change, positive = activation",[12],-12.7% [at 42.5 µM]
same,Potency,[13],inactive
same,Potency,[15],inactive
same,Potency,[16],inactive
